“And” between values parts separate entries of the source, which are not always exact repeats. Equal entries are not always repeated. About 2,000 (36%) of roughly 5,500 compounds were called active. Not shown: some 18% with an inconclusive outcome. No stated cut-off is given here; in the data, active means normalized growth mostly below about 0.91 (no sharp cut-off); inconclusive means no clear call, values can overlap the other calls; inactive means mostly above about 0.92. This is one part of the list.
Experiment: chemical genetic growth profiling, strain panel (AID 1159580);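 further: tested at 20 µM; growth read once vehicle control cultures reached saturation at 30 °C; 1 = growth at the plate median or of vehicle wells; lower values mean less growth of the strain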
Conditions: S. cerevisiae deletion strains, growth OD

Measured: normalized growth

OC[C@H]1O[C@@](CO)(O[C@@H]2O[C@H](CO)[C@@H](O)[C@H](O)[C@H]2O)[C@@H](O[C@@H]2O[C@H](CO)[C@@H](O)[C@H](O)[C@H]2O)[C@@H]1O
inactive: locus YAL013W, strain DEP1, active compounds read low 1.02 | locus YAL021C, strain ccr4, active compounds read low 1.01 | locus YAL026C, strain drs2, active compounds read low 1.02 | locus YAL030W, strain snc1, active compounds read low 1.02 | locus YBL061C, strain skt5, active compounds read low 1.02 | locus YBR009C, strain hhf1, active compounds read low 1.02 | locus YBR021W, strain FUR4, active compounds read low 1.01 | locus YBR023C, strain chs3, active compounds read low 1.02 | locus YBR171W, strain sec66, active compounds read low 1.03 | locus YBR229C, strain ROT2, active compounds read low 1.01 | locus YBR231C, strain swc5, active compounds read low 1.02 | locus YBR279W, strain paf1, active compounds read low 1.02 | locus YCL011C, strain gbp2, active compounds read low 1.02 | locus YCL016C, strain dcc1, active compounds read low 1.02 | locus YCL029C, strain bik1, active compounds read low 1.05 | locus YCL061C, strain MRC1, active compounds read low 1.01 | locus YCL069W, strain vba3, active compounds read low 1.01 | locus YCR088W, strain abp1, active compounds read low 1.01 | locus YDL005C, strain med2, active compounds read low 1.02 | locus YDL035C, strain GPR1, active compounds read low 1.04 | locus YDL040C, strain nat1, active compounds read low 1.01 | locus YDL074C, strain BRE1, active compounds read low 1.09 | locus YDL101C, strain DUN1, active compounds read low 1.02 | locus YDL134C, strain PPH21, active compounds read low 1.05 | locus YDL185W, strain tfp1, active compounds read low 1.01 | locus YDL192W, strain arf1, active compounds read low 1.04 | locus YDR001C, strain nth1, active compounds read low 1.02 | locus YDR069C, strain doa4, active compounds read low 1.04 | locus YDR101C, strain arx1, active compounds read low 1.01 | locus YDR137W, strain rgp1, active compounds read low 1.02 | locus YDR159W, strain sac3, active compounds read low 1.02 | locus YDR162C, strain NBP2, active compounds read low 1.07 | locus YDR195W, strain ref2 1.01 | locus YDR297W, strain sur2, active compounds read low 1.02 | locus YDR318W, strain mcm21, active compounds read low 1.06 | locus YDR334W, strain swr1, active compounds read low 1.02 | locus YDR335W, strain msn5, active compounds read low 1.02 | locus YDR388W, active compounds read low 1.01 | locus YDR392W, strain spt3, active compounds read low 0.969 | locus YDR502C, strain sam2, active compounds read low 1.05 | locus YEL003W, strain gim4, active compounds read low 1.03 | locus YEL037C, strain rad23, active compounds read low 1.02 | locus YEL061C, strain CIN8 (second series), active compounds read low 1.02 | locus YEL061C, strain CIN8, active compounds read low 1.01 | locus YER015W, strain faa2, active compounds read low 1.02 | locus YER016W, strain bim1, active compounds read low 1.02 | locus YER110C, active compounds read low 1.01 | locus YER111C, strain swi4, active compounds read low 1.02 | locus YER155C, strain BEM2 (second series), active compounds read low 1.03 | locus YER155C, strain BEM2, active compounds read low 1.02 | locus YER167W, strain BCK2, active compounds read low 1.01 | locus YFR010W, strain ubp6, active compounds read low 1.02 | locus YGL078C, strain dbp3, active compounds read low 1.04 | locus YGL086W, strain mad1, active compounds read low 1.03 | locus YGL167C, strain pmr1, active compounds read low 1.02 | locus YGL173C, strain kem1, active compounds read low 1.03 | locus YGL227W, strain vid30, active compounds read low 1.02 | locus YGL240W, strain doc1, active compounds read low 1.02 | locus YGL248W, strain PDE1, active compounds read low 1.05 | locus YGL253W, strain hxk2, active compounds read low 1.02 | locus YGR078C, strain PAC10, active compounds read low 1.04 | locus YGR135W, strain pre9, active compounds read low 1.04 | locus YGR252W, strain gcn5, active compounds read low 1.09 | locus YHR013C, strain ard1, active compounds read low 1.03 | locus YHR027C, strain rpn1, active compounds read low 1.02 | locus YHR030C, strain SLT2, active compounds read low 1.01 | locus YHR079C, strain IRE1 (second series), active compounds read low 1.01 | locus YHR079C, strain IRE1, active compounds read low 1.02 | locus YHR094C, strain hxt1, active compounds read low 1 | locus YHR129C, strain ARP1, active compounds read low 1.02 | locus YHR142W, strain chs7, active compounds read low 1.01 | locus YHR200W, strain rpn10, active compounds read low 1.03 | locus YIL066C, strain RNR3, active compounds read low 1.03 | locus YIL073C, strain SPO22, active compounds read low 1.05 | locus YIL125W, strain kgd1, active compounds read low 1.02 | locus YIR030C, strain dcg1, active compounds read low 1.01 | locus YJL092W, strain hpr5, active compounds read low 1.02 | locus YJL095W, strain BCK1 (second series), active compounds read low 1.02 | locus YJL095W, strain BCK1, active compounds read low 1.08 and 1 | locus YJL115W, strain asf1, active compounds read low 1.02 | locus YJL129C, strain trk1, active compounds read low 1.01 | locus YJL134W, strain LCB3, active compounds read low 1.01 | locus YJL154C, strain vps35, active compounds read low 1.01 | locus YJL164C, strain tpk1, active compounds read low 1 | locus YJL166W, strain qcr8, active compounds read low 1.02 | locus YJL168C, strain set2, active compounds read low 1.02 | locus YJL187C, strain SWE1 (second series), active compounds read low 1.05 | locus YJL187C, strain SWE1, active compounds read low 1.02

— PubChem BioAssay AID1159580 (chemical genetic matrix, 2015)
